Test results from PubChem BioAssay (NCATS).
Results filed as inconclusive are left out. Activity calls are given as the source filed them. Calls come from the whole dose curve; as a rule, active = well fitted cell-killing curve with a large enough effect; inconclusive = small, poorly fitted or top-dose-only effect, or effect the other way; inactive = flat fitted curve, though single readings scatter.

Assays:
Experiment in all cases: Primary qHTS to identify gynecologic anti-cancer compounds using libraries of approved drugs and bioactive compounds (AID 1345084); note: nearly all actives have a fitted effect of over 55% in size
Settings in all cases: Gynecologic cancer cell panel viability, ATPlite luminescence, 48 h; series mostly up to 57.5 µM
OV90 = system: OV90
Procedure, shortened: (§1)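 Luminescence from the ATPlite ATP-monitoring reagent indicates viable cell number; lower signal means cytotoxicity. Cells received compound 16 h after seeding and were exposed for 48 h across five concentrations.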

PA-1 = system: PA-1
Procedure, shortened: as §1

Tov-21-G = system: Tov-21-G
Procedure, shortened: as §1

Tov112D = system: Tov112D
Procedure, shortened: as §1

SKOV3 = system: SKOV3
Procedure, shortened: as §1
% is set by controls: 0 for no effect and ±100 for the full control effect.

COCC1OC(n2cnc3c(=O)[nH]cnc32)C(O)C1O (stereo not given)
inactive: Potency (OV90) | Potency (PA-1) | Potency (Tov-21-G) | Potency (Tov112D)

O=C(/C=C/c1ccccc1)OC[C@H]1O[C@@H](OC(=O)c2cc(O)c(O)c(O)c2)[C@H](O)[C@@H](O)[C@@H]1O
inactive: Potency (OV90) | Potency (PA-1) | Potency (Tov-21-G) | Potency (Tov112D)

O=C(/C=C/N1C[C@@H]2C[C@@H]1CN2c1ccccn1)c1ccccc1O
inactive: Potency (OV90) | Potency (PA-1) | Potency (Tov-21-G) | Potency (Tov112D)

C=C1C(O)C(OC(=O)c2ccccc2)C2C(C)(C(=O)O)CCCC2(C)C1CC/C(C)=C\CO (stereo not given)
inactive: Potency (OV90) | Potency (PA-1) | Potency (Tov-21-G) | Potency (Tov112D)

O=C(O)c1ccncc1Nc1nn(CCN2CCC(F)(F)CC2)c2ccc(F)cc12
inactive: Potency (OV90) | Potency (PA-1) | Potency (Tov-21-G) | Potency (Tov112D)

COc1cccc(OC)c1-c1cc(C(=O)N[C@@H](CC(C)C)C(=O)O)nn1-c1ccnc2cc(Cl)ccc12
inactive: Potency (OV90) | Potency (PA-1) | Potency (Tov-21-G) | Potency (Tov112D)

COC1OC(=O)C2=C1C1(C)CCCC(C)(C)C1CC2O (stereo not given)
inactive: Potency (OV90) | Potency (PA-1) | Potency (Tov-21-G) | Potency (Tov112D)

C[C@@H]1CCC2C(C)(C)[C@H](O)[C@H](O)C[C@]2(C)[C@@]12Cc1c(O)cc3c(c1O2)CN(CCCC(=O)O)C3=O (stereo not given in full)
inactive: Potency (OV90) | Potency (PA-1) | Potency (Tov-21-G) | Potency (Tov112D)

CC(=O)O[C@@H]1C(O)C[C@@]2(C)C(CC[C@@H](C)C23Cc2c(O)cc4c(c2O3)CNC4=O)C1(C)C (stereo not given in full)
inactive: Potency (OV90) | Potency (PA-1) | Potency (Tov-21-G) | Potency (Tov112D)

CC(C)[C@](O)(c1ccc2cc(OC(F)F)c(OC(F)F)cc2c1)c1cn[nH]n1
inactive: Potency (OV90) | Potency (PA-1) | Potency (Tov-21-G) | Potency (Tov112D)

C/C(=C\C(=O)C(C)C1CCC2C3=C(CCC21C)C1(C)CCC(=O)C(C)(C)C1(O)CC3)C(C)(C)O (stereo not given)
inactive: Potency (OV90) | Potency (PA-1) | Potency (Tov-21-G) | Potency (Tov112D)

CC(=O)OC12CC(C)C(O)C1/C=C(/COC1OC(CO)C(O)C(O)C1O)CCC1C(/C=C(\C)C2=O)C1(C)C (stereo not given)
inactive: Potency (OV90) | Potency (PA-1) | Potency (Tov-21-G) | Potency (Tov112D)

COC(=O)c1cc(OC)cc(OC)c1C(=O)c1c(OC)cc2c(c1O)C1CCC(O)C(C)(O2)O1 (stereo not given)
inactive: Potency (OV90) | Potency (PA-1) | Potency (Tov-21-G) | Potency (Tov112D)

CC1(C)CC(NC(=O)C(=O)Nc2ccc(Cl)cc2)CC(C)(C)N1
inactive: Potency (OV90) | Potency (PA-1) | Potency (Tov-21-G) | Potency (Tov112D)

CCOC(=O)C(CCc1ccccc1)NC1CCCN2CCCC(C(=O)O)N2C1=O (stereo not given)
inactive: Potency (OV90) | Potency (PA-1) | Potency (Tov-21-G) | Potency (Tov112D)

O=C(/C=C/c1ccc(O)cc1)OC[C@H]1O[C@H](O[C@@]2(CO)O[C@@H](CO)[C@H](O)[C@H]2O)[C@H](O)[C@@H](O)[C@@H]1O
inactive: Potency (OV90) | Potency (PA-1) | Potency (Tov-21-G) | Potency (Tov112D)

C[C@@H]1CC[C@]2(C(=O)O[C@@H]3O[C@H](CO[C@@H]4O[C@H](CO)[C@@H](O)[C@H](O)[C@H]4O)[C@@H](O)[C@H](O)[C@H]3O)CC[C@]3(C)C(=CCC4[C@@]5(C)CC[C@H](O)[C@](C)(C(=O)O)C5CC[C@]43C)[C@@H]2[C@]1(C)O (stereo not given in full)
inactive: activity change, negative = cytotoxicity (OV90) 16.5% [at 11.6 µM] | activity change, negative = cytotoxicity (PA-1) 3.28% [at 11.6 µM] | activity change, negative = cytotoxicity (Tov-21-G) 4.06% [at 11.6 µM] | activity change, negative = cytotoxicity (Tov112D) -2.64% [at 11.6 µM]

C=C1[C@@H]2CC[C@@]3(C)[C@H](c4ccoc4)OC(=O)C[C@]13O[C@H]1CC(=O)C(C)(C)[C@H](C(O)C(=O)OC)[C@]12C (stereo not given in full)
inactive: Potency (OV90) | Potency (SKOV3) | Potency (Tov-21-G) | Potency (Tov112D)

CC1CCC2C(C(=O)O)=CC3(O)CC(C)(C)CC123 (stereo not given)
inactive: Potency (OV90) | Potency (SKOV3) | Potency (Tov-21-G) | Potency (Tov112D)

CC(=O)O[C@@H]1[C@H](O[C@@H]2O[C@H](CO)[C@@H](O)[C@H](O)[C@H]2O)[C@@H](O[C@@H]2O[C@@H](C)[C@H](O)[C@@H](O[C@@H]3O[C@H](CO)[C@@H](O)[C@H](O)[C@H]3O)[C@H]2O)[C@H](OC(=O)[C@]23CCC(C)(C)C[C@H]2C2=CCC4[C@@]5(C)C[C@H](O)[C@H](O[C@@H]6O[C@H](C(=O)O)[C@@H](O)[C@H](O)[C@H]6O)[C@@](C)(C(=O)O)C5CC[C@@]4(C)[C@]2(C)CC3)O[C@@H]1C (stereo not given in full)
inactive: activity change, negative = cytotoxicity (OV90) 12.5% [at 6.55 µM] | activity change, negative = cytotoxicity (PA-1) 1.9% [at 6.55 µM] | activity change, negative = cytotoxicity (Tov-21-G) 0.569% [at 6.55 µM] | activity change, negative = cytotoxicity (Tov112D) 7.58% [at 6.55 µM]

NC[C@@H]1O[C@@H](O[C@@H]2[C@@H](O[C@@H]3O[C@H](CO)[C@@H](O)[C@H]3O)[C@H](O)[C@@H](N)C[C@H]2N)[C@@H](N)[C@H](O)[C@H]1O
inactive: activity change, negative = cytotoxicity (OV90) 0.365% [at 11.6 µM] | activity change, negative = cytotoxicity (SKOV3) 2.15% [at 11.6 µM] | activity change, negative = cytotoxicity (Tov-21-G) -2.07% [at 11.6 µM] | activity change, negative = cytotoxicity (Tov112D) -1.83% [at 11.6 µM]

C=CCc1ccc(O[C@@H]2O[C@H](CO)[C@@H](O)[C@H](O)[C@H]2O)c(O[C@@H]2O[C@H](CO)[C@@H](O)[C@H](O)[C@H]2O)c1
inactive: Potency (OV90) | Potency (PA-1) | Potency (Tov-21-G) | Potency (Tov112D)

N#Cc1ccc(C2CCCc3cncn32)cc1 (stereo not given)
inactive: Potency (OV90) | Potency (SKOV3)
